Test results published in PubChem BioAssay (NCI).
Compounds without any hit were thinned out: in the full panel of roughly 83,000, 20% have a hit.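 Step 1: grow cells in 96-well plates. Step 2: add test compound at a single concentration. Step 3: incubate 48 h. Step 4: record percent growth.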 Calls of active or inactive are those of the source. The calls were made as follows: active = growth percent below 10; inactive = the rest.

Assays:
Assay in all cases: NCI-60 one-dose screen, 48 h (100 = growth as untreated, 0 = no growth, -100 = all killed)
Details in all cases: 10 µM unless noted
DU-145 prostate = tested on: DU-145 prostate
K-562 leukemia = tested on: K-562 leukemia
MALME-3M melanoma = tested on: MALME-3M melanoma
MDA-MB-231 breast = tested on: MDA-MB-231 breast
RXF 393 renal = tested on: RXF 393 renal
SF-268 CNS = tested on: SF-268 CNS
SF-295 CNS = tested on: SF-295 CNS
SF-539 CNS = tested on: SF-539 CNS
UACC-257 melanoma = tested on: UACC-257 melanoma
M14 melanoma = tested on: M14 melanoma

Measured: growth

CNC(=O)c1cc(Cn2nc(C)c(NC(=O)Nc3ccc(Cl)c(C(F)(F)F)c3)c2C)ccn1
inactive: DU-145 prostate 101% | K-562 leukemia 112% | MALME-3M melanoma 98.5% | MDA-MB-231 breast 91.8% | RXF 393 renal 102% | SF-268 CNS 98% | SF-295 CNS 95.5% | SF-539 CNS 94% | UACC-257 melanoma 79% | M14 melanoma 97.5%

C=C1C(=O)O[C@H]2[C@H]1CC/C(CNC(=O)C(C)c1ccc(CC(C)C)cc1)=C\CC[C@@]1(C)O[C@@H]21 (some centres undefined)
active: K-562 leukemia -13.8% | MALME-3M melanoma -60.7% | MDA-MB-231 breast -1.8% | RXF 393 renal -64.4% | SF-539 CNS -74.8% | UACC-257 melanoma -11.4% | M14 melanoma -74.3%
inactive: DU-145 prostate 16.4% | SF-268 CNS 43.9% | SF-295 CNS 75.9%

CN1CCN(c2ccc(NC3=C(Cl)C(=O)c4ncccc4C3=O)cc2C(F)(F)F)CC1
inactive: DU-145 prostate 96.6% | SF-268 CNS 87.7% | SF-295 CNS 106% | SF-539 CNS 104% | M14 melanoma 39.8%
active: K-562 leukemia 3.72% | MALME-3M melanoma -92.1% | MDA-MB-231 breast 4.49% | RXF 393 renal -71.4% | UACC-257 melanoma -56.8%

COC(=O)/C=C1\S/C(=N\NC(=O)c2cc3ccc2/C=C\c2ccc(cc2)/C=C\3)N(Cc2ccccc2)C1=O
inactive: DU-145 prostate 83.2% | K-562 leukemia 18.9% | MALME-3M melanoma 88.4% | MDA-MB-231 breast 56.8% | RXF 393 renal 15.6% | SF-268 CNS 85% | SF-295 CNS 89.4% | SF-539 CNS 43.3% | UACC-257 melanoma 81% | M14 melanoma 63.4%

CCN1CCN(CCNc2nccc(-c3c(-c4cccc(OC)c4)nc4occn34)n2)S1(=O)=O
active: K-562 leukemia 7.02% | MALME-3M melanoma 6.12%
inactive: DU-145 prostate 104% | MDA-MB-231 breast 87.7% | RXF 393 renal 94.4% | SF-268 CNS 102% | SF-295 CNS 101% | SF-539 CNS 104% | UACC-257 melanoma 52.7% | M14 melanoma 40%

Cc1ccc(/C=N/NC(=O)CSc2nc3ccccc3c(=O)n2Cc2ccc(S(N)(=O)=O)cc2)cc1
inactive: DU-145 prostate 105% | K-562 leukemia 63.3% | MALME-3M melanoma 97% | MDA-MB-231 breast 89.7% | RXF 393 renal 86.8% | SF-268 CNS 78.2% | SF-295 CNS 95% | SF-539 CNS 102% | UACC-257 melanoma 96.4% | M14 melanoma 98.1%

CN1CCN(C(=O)[C@]23CCC(C)(C)C[C@H]2C2=CC[C@@H]4[C@@]5(C)C/C(=C/c6ccncc6)C(=O)C(C)(C)[C@@H]5CC[C@@]4(C)[C@]2(C)CC3)CC1
inactive: DU-145 prostate 68.4% | K-562 leukemia 19% | MALME-3M melanoma 57.7% | MDA-MB-231 breast 64.2% | RXF 393 renal 27.6% | SF-268 CNS 64.4% | SF-295 CNS 67.1% | SF-539 CNS 69.3% | UACC-257 melanoma 57.5% | M14 melanoma 57.4%

Cc1ccc(S(=O)(=O)Nn2c3c(cc(-c4nc5ccccc5s4)c2=O)CCCCCC3)cc1
inactive: DU-145 prostate 105% | K-562 leukemia 98.4% | MALME-3M melanoma 88.3% | MDA-MB-231 breast 93.2% | RXF 393 renal 101% | SF-268 CNS 96% | SF-295 CNS 97.2% | SF-539 CNS 100% | UACC-257 melanoma 97.3% | M14 melanoma 99%

O=C(/C=C(/C=C/c1coc2ccccc12)OB(F)F)/C=C/c1coc2ccccc12
inactive: DU-145 prostate 99.1% | K-562 leukemia 72% | MALME-3M melanoma 94.5% | MDA-MB-231 breast 101% | RXF 393 renal 109% | SF-268 CNS 93.4% | SF-295 CNS 101% | SF-539 CNS 110% | UACC-257 melanoma 92.3% | M14 melanoma 96%

COc1ccccc1NS(=O)(=O)c1cccc(C(=O)Nc2ccc(Br)cc2)c1
inactive: DU-145 prostate 52.1% | K-562 leukemia 25.6% | MALME-3M melanoma 32% | MDA-MB-231 breast 50.6% | RXF 393 renal 57.7% | SF-268 CNS 30.9% | SF-295 CNS 27% | SF-539 CNS 64.3% | UACC-257 melanoma 32.9% | M14 melanoma 38.9%

O=C1Nc2cc(-c3ccc(NC(=O)c4ccccc4)cc3)ccc2/C1=C/c1ccc[nH]1
inactive: DU-145 prostate 98.9% | K-562 leukemia 95.1% | MALME-3M melanoma 102% | MDA-MB-231 breast 90% | RXF 393 renal 111% | SF-268 CNS 101% | SF-295 CNS 106% | SF-539 CNS 98% | UACC-257 melanoma 110% | M14 melanoma 105%

COc1cc(C=O)ccc1OC1OC(COC(C)=O)C(OC(C)=O)C(OC(C)=O)C1OC(C)=O (centres undefined)
inactive: DU-145 prostate 107% | K-562 leukemia 116% | MALME-3M melanoma 102% | MDA-MB-231 breast 101% | RXF 393 renal 103% | SF-268 CNS 99.2% | SF-295 CNS 102% | SF-539 CNS 96.7% | UACC-257 melanoma 101% | M14 melanoma 96.6%

COc1ccc(OC)c(CCn2cncc2-c2c[nH]c3ccccc23)c1
inactive: DU-145 prostate 88.4% | K-562 leukemia 42.4% | MALME-3M melanoma 74.5% | MDA-MB-231 breast 72.2% | RXF 393 renal 74.4% | SF-268 CNS 71.1% | SF-295 CNS 71.6% | SF-539 CNS 88.5% | UACC-257 melanoma 80.8% | M14 melanoma 73.3%

COc1c(Cl)c2c(c(OC)c1OC)-c1ccc(SC)c(=O)cc1[C@@H](NC(=O)OCC(F)(F)F)CC2
inactive: MALME-3M melanoma 34.9% | RXF 393 renal 18.7% | SF-268 CNS 27.2% | SF-295 CNS 15% | UACC-257 melanoma 70.5%
active: DU-145 prostate -6.54% | K-562 leukemia 7.39% | MDA-MB-231 breast -1.03% | SF-539 CNS -19% | M14 melanoma 0.43%

O=C(c1nc2ccccc2[nH]1)C1C(c2ccc(Br)cc2)C2CC3CCCC[C@H]3N2[C@@]12C(=O)Nc1cc(Cl)ccc12 (some centres undefined)
inactive: DU-145 prostate 52% | K-562 leukemia 25.3% | MALME-3M melanoma 32% | MDA-MB-231 breast 41.6% | RXF 393 renal 34% | SF-268 CNS 42% | SF-295 CNS 31.6% | SF-539 CNS 56% | UACC-257 melanoma 43.2% | M14 melanoma 26.9%

COc1ccc2[nH]c(=O)c(CN3CCN(c4nccc(-c5ccc(Cl)cc5)n4)CC3)cc2c1
inactive: DU-145 prostate 98.9% | K-562 leukemia 70.4% | MALME-3M melanoma 92.9% | MDA-MB-231 breast 85% | RXF 393 renal 90.3% | SF-268 CNS 90.5% | SF-295 CNS 98.4% | SF-539 CNS 89.8% | UACC-257 melanoma 82.6% | M14 melanoma 102%

COc1ccc(C(C)=O)c(OC)c1
inactive: DU-145 prostate 113% | K-562 leukemia 118% | MALME-3M melanoma 110% | MDA-MB-231 breast 102% | RXF 393 renal 117% | SF-268 CNS 111% | SF-295 CNS 110% | SF-539 CNS 103% | UACC-257 melanoma 97.8% | M14 melanoma 108%

O=C(Cn1c[n+](CC(=O)c2ccc(-c3ccccc3)cc2)c2ccccc21)Nc1cccc2cccnc12
active: MALME-3M melanoma 8.16% | MDA-MB-231 breast -7.75%
inactive: DU-145 prostate 36.9% | K-562 leukemia 12.6% | RXF 393 renal 83.7% | SF-268 CNS 20.3% | SF-295 CNS 78.1% | SF-539 CNS 23.6% | UACC-257 melanoma 10.1% | M14 melanoma 28.1%

Cc1cnc(C(=O)Nc2nc3ccc(S(=O)(=O)Nc4ccc(C(C)(C)C)cc4)cc3[nH]2)cn1
inactive: DU-145 prostate 12.4% | K-562 leukemia 11.4% | MALME-3M melanoma 43.8% | MDA-MB-231 breast 30.6% | SF-268 CNS 48.1% | SF-295 CNS 21.9% | UACC-257 melanoma 59.1%
active: RXF 393 renal -13.9% | SF-539 CNS -33.6% | M14 melanoma 1.89%

NC(=NCCCOc1ccc(F)cc1)Nc1ccc(Cl)cc1
inactive: DU-145 prostate 25% | K-562 leukemia 64.7% | MALME-3M melanoma 54.6% | MDA-MB-231 breast 53.7% | RXF 393 renal 73.6% | SF-268 CNS 49.9% | SF-295 CNS 47.5% | SF-539 CNS 59.7% | UACC-257 melanoma 13.4% | M14 melanoma 52.7%

CN1C(=O)NC(c2ccc3c(c2)OCO3)C=C1c1ccccc1 (centres undefined)
inactive: DU-145 prostate 94.7% | K-562 leukemia 76.5% | MALME-3M melanoma 88.4% | MDA-MB-231 breast 102% | RXF 393 renal 91.2% | SF-268 CNS 95.6% | SF-295 CNS 98.6% | SF-539 CNS 98.1% | UACC-257 melanoma 98.5% | M14 melanoma 96.9%

COc1ccc(/C=C(\C#N)n2nc3cccc(F)c3n2)cc1
inactive: DU-145 prostate 103% | K-562 leukemia 82.8% | MALME-3M melanoma 100% | MDA-MB-231 breast 112% | RXF 393 renal 104% | SF-268 CNS 104% | SF-295 CNS 99.9% | SF-539 CNS 101% | UACC-257 melanoma 95.5% | M14 melanoma 105%

N=C(N)c1ccc(OCCCCCCCCCCOc2ccc(C(=N)N)cc2)cc1
active: DU-145 prostate -96.6% | K-562 leukemia -67.5% | MALME-3M melanoma -81.8% | MDA-MB-231 breast -91.7% | RXF 393 renal -82.8% | SF-268 CNS -81.3% | SF-295 CNS -82.4% | SF-539 CNS -87% | UACC-257 melanoma -69.7% | M14 melanoma -85.6%

CCOC(=O)c1cc(C(=O)c2cc(OC)cc(OC)c2)n2ccc3ccccc3c12
inactive: DU-145 prostate 100% | K-562 leukemia 98.7% | MALME-3M melanoma 99.1% | MDA-MB-231 breast 80.1% | RXF 393 renal 61.5% | SF-268 CNS 78.1% | SF-295 CNS 94.9% | SF-539 CNS 74.1% | UACC-257 melanoma 93.4% | M14 melanoma 105%

CN(C)c1ccc(Nc2c3ccccc3nc3cc(NC(=O)CCN4CCCC4)ccc23)cc1
active: DU-145 prostate -38.5% | K-562 leukemia -4.43% | MALME-3M melanoma -90.9% | MDA-MB-231 breast -38.1% | RXF 393 renal -6.44% | SF-268 CNS -6.93% | SF-295 CNS 6.34% | SF-539 CNS -69% | UACC-257 melanoma -52% | M14 melanoma -84.9%

OCc1cnccc1NCCCCOc1ccc(Oc2ccccc2)cc1
inactive: DU-145 prostate 80.2% | MALME-3M melanoma 58% | MDA-MB-231 breast 62.6% | RXF 393 renal 66.1% | SF-268 CNS 80.9% | SF-295 CNS 51.5% | SF-539 CNS 67.3% | UACC-257 melanoma 54.5% | M14 melanoma 53.6%

CCOc1cccc(-c2nc(N)nc(Nc3ccccc3SSc3ccccc3Nc3nc(N)nc(-c4cccc(OCC)c4)n3)n2)c1
inactive: DU-145 prostate 83.9% | K-562 leukemia 68.9% | MALME-3M melanoma 97% | MDA-MB-231 breast 51.7% | RXF 393 renal 92.4% | SF-268 CNS 25.1% | SF-539 CNS 93.2% | UACC-257 melanoma 118% | M14 melanoma 69.4%
active: SF-295 CNS 5.56%
